ELG1 DNA repair = blocks ELG1-dependent DNA repair in HEK293T cells. actives 2.3% (n = 330,000). AID 504467. Potency, µM (series often up to 46.1 µM), for the others: top-dose activity change, negative = inhibition, hits mostly inhibitors. HEK293T ELG1-luciferase reporter, luminescence, 16 h; DNA damage induced by 5-fluorouridine; further: potency means the concentration at half of the fitted maximal effect; nearly all actives have a fitted effect of over 55% in size
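HEK293T cells expressing luciferase-tagged ELG1 (2,000/well) received 5-Fluorouridine plus compound or DMSO for 16 hr at 37 °C. Luciferase was read by ONE-Glo luminescence after 30 min at room temperature.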
TSHR antag = antagonists of human thyroid stimulating hormone receptor | TSHR-expressing cells, TSH-stimulated cAMP HTRF, 2 h; hits give low values | activity change, negative = inhibition, % at 11.5 µM | actives 0.2% (n = 330,000) | AID 504810;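 active means activity change below a set negative limit, meaning inhibition stronger than a set level, cut at about -70% in these data; inconclusive means activity change between two set negative limits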
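Competitive HTRF cAMP read-out (cryptate anti-cAMP antibody, cAMP-d2; 30 min, room temperature) in freshly harvested TSHR cells. Compounds added before TSH at EC80 (4nM final), followed by 2 hours' incubation at 37 deg C.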
Coupling enz = inhibits coupling enzyme system, counter-screen for aldolase hits; coupling enzyme system counterscreen, AmpLite Red fluorescence; activity change, negative = inhibition, % at 58.2 µM, hits read low; actives 0.67% (n = 290,000); in the data active means activity change below about -30%
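First, compound is pin-transferred into glyceraldehyde-3-phosphate coupling-enzyme reagent at 57.5 uM final and held 10 min at RT. Next, substrate, coupling system and AmpLite Red are added. After 20 min RT, fluorescence (525/598 nm) is read.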
Gal4-VP16 FLuc = counter-screen for ROR gamma inhibitors: Gal4-VP16 reporter. Drosophila S2 Gal4-VP16 UAS-luciferase, luminescence, 20 h. Potency, µM (titrated, usually from 53.6 µM), without a hit: at the top dose activity, negative = inhibition, hits mostly inhibitors. actives 3.5% (n = 310,000);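 further: Gal4-VP16 expression switched on by copper sulfate through the metallothionein promoter; potency means the concentration at half of the fitted maximal effect; nearly all actives have a fitted effect of over 50% in size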
RORg inh = ROR gamma (mouse) transcription inhibition; Drosophila S2 Gal4-RORgamma UAS-luciferase reporter, 20 h; Potency, µM (highest dose often 53.6 µM), for the others: top-dose activity change, negative = inhibition, usual class: inhibitors; actives 5.4% (n = 310,000); AID 2551; further: potency means the concentration at half of the fitted maximal effect; nearly all actives have a fitted effect of over 60% in size
Target sequence (P51450 whole entry, looked up, the tested form may be a part): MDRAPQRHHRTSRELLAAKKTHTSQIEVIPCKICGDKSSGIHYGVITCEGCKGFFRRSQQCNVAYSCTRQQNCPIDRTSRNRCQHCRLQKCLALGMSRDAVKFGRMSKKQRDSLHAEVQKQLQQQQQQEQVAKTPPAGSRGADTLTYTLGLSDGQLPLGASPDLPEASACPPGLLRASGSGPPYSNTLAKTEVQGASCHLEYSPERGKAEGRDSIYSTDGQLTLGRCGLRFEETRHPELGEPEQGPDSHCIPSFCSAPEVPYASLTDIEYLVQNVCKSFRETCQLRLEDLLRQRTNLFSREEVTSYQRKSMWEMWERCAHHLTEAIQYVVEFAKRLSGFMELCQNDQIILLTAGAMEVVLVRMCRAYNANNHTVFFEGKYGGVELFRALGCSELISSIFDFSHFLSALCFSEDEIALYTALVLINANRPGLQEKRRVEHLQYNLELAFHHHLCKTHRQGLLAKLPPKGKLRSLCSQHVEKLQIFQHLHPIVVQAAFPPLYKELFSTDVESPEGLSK
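Using a luciferase readout, inhibitors were identified by reduced reporter activity in Drosophila cells coexpressing a copper-inducible Gal4–ROR gamma fusion and UAS-driven Photinus luciferase, incubated 20 hr after 700 uM copper sulfate.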
Active calls of the source: *; ? = inconclusive; nt = no result shown; ! = a repeat was not active; [ ] = another dose, or the depositor's remark. Shown are actives, neighbours in structure and some others; about 8% of the full set was active somewhere. Unless noted, the call rests on the fitted dose curve; in most records, active means well fitted curve in the direction sought with a large enough effect; inconclusive means small, poorly fitted or top-dose-only effect, or another doubt; inactive means no such curve, though single readings can be large; an effect the other way counts as inactive or inconclusive. On the % scale 0 is the no-effect control and ±100 the full control effect.

SMILES | ELG1 DNA repair | TSHR antag | Coupling enz | Gal4-VP16 FLuc | RORg inh
COc1ccccc1OCCn1c(C)c(C=O)c2ccccc21 | 12µM* | -7 | -4 | ? | ?
CC(=O)NC(NC(=S)Nc1ccc(N=Nc2ccccc2)cc1)C(Cl)(Cl)Cl (stereo not drawn) | 8% | -10 | -7 | 5µM* | 7.1µM*
COc1ccc(CN(C)C(C)C(=O)Nc2ccc([N+](=O)[O-])cc2Cl)cc1OC (stereo not drawn) | 9.2µM* | -21 | 0 | ? | ?
Cc1c(Cl)cccc1NC(=S)N1CCc2ccccc2C1 | 5% | -5 | -1 | ? | 10µM*
COc1ccc(C2(C)NC(=O)N(CC(=O)NC3CCCC3)C2=O)cc1OC (stereo not drawn) | 6% | 0 | nt | nt | nt
O=C(c1cccc(F)c1)N1CCC[C@@]2(CCN(c3ccccn3)C2)C1 | nt | nt | 4 | 1% | -25%
CCOc1cc2[nH]c(=O)n(CCC(=O)N3CCN(c4ccccc4OC)CC3)c(=O)c2cc1OCC | -28% | -14 | 1 | 2% | 0%
CC(=O)n1cc(N(C(=O)CCl)c2ccc(C)cc2)c2ccccc21 | 23µM* | -13 | -2 | ? | 11µM*
Cc1cc(C)c(NC(=S)N(CCN(C)C)Cc2cccs2)c(C)c1 | ? | 8 | -8 | -9%[10 µM] | 17%
Clc1ccc(C2=NNC(=NCc3ccccc3)SC2)cc1 | ? | 31 | 1 | ? | 5µM*
COc1ccc(NC(=O)c2nc[nH]c2C(=O)NCC(=O)OC(C)(C)C)cc1 | ? | -5 | 6 | ? | ?
COc1ccc2c(c1)O[C@@H](c1cccc(C(F)(F)F)c1)[C@H](OC(=O)NC1CCCC1)C2=O | nt | nt | 4 | 3% | -16%
Cc1cccc(NC(=O)CN(C)C(=O)C2CCCC2)c1C | 10% | 13 | nt | nt | nt
Cc1cccc(N(Cc2cc(=O)[nH]c3ccccc23)C(=O)CCl)c1 | ? | -4 | 2 | ? | 18µM*
COc1cc2[nH]c(=S)n(Cc3cccs3)c(=O)c2cc1OC | -1% | -1 | 1 | -15% | ?
Cc1nc2cc(Cl)ccc2n1-c1ccccc1 | nt | nt | -2 | -22% | 16µM*
CC(=O)Nc1ccc(S(=O)(=O)N2CCN=C2SCc2ccc([N+](=O)[O-])cc2)cc1 | ? | -25 | 1 | ? | ?
O=C(Nc1cccc(C(F)(F)F)c1)Nc1cc(Cl)ccc1C(=O)O | nt | nt | 0 | -5% | 27%
Cc1cc(C)n2nc(SCC(=O)c3cc(C)n(-c4cc(C)on4)c3C)nc2n1 | ? | -21 | 0 | 4µM* | -5%
COc1ccccc1N1C(=O)c2ccc(C(=O)Nc3ccc(F)cc3)cc2C1=O | -3% | -12 | 1 | 16µM* | -40%
CSc1cnn(-c2ccccc2)c(=O)c1SC | 12% | 20 | -6 | -23% | -107%
O=C(NC1=NCCS1)C12CC3CC(CC(C3)C1)C2 | 9% | 7 | 3 | 22µM* | 7.1µM*
CCOC(=O)C1CCN(S(=O)(=O)c2cc(C(=O)OC)n(C)c2)CC1 | -8% | 7 | 0 | -5% | -3%
Cc1c(Cl)cccc1NC(=S)N1CCN(Cc2ccccc2)CC1 | -5% | 14 | 1 | ? | 10µM*
CNC(=S)NNC(=O)c1ccc(=O)n(Cc2ccc(Cl)cc2Cl)c1 | ? | 6 | 0 | ? | 13µM*
SMILES | ELG1 DNA repair | TSHR antag | Coupling enz | Gal4-VP16 FLuc | RORg inh
Cc1ccc(C)c(N2CCN(C(=O)CCS(=O)(=O)c3ccc4c(c3)CCN4C(=O)C3CC3)CC2)c1 | -14% | -82* | nt | -2% | 10%
NNC(=O)c1sc2cc(C(F)(F)F)cnc2c1-c1cccs1 | 1% | -8 | -1 | ? | 10µM*
Cc1c(C(=O)Nc2ccc(F)cc2)sc2ncn(CC(=O)N3CCCCC3)c(=O)c12 | 6% | -12 | 2 | 17% | 11%
C=CCOn1c(=O)c(-c2ccc(C)cc2)[n+]([O-])c2ccccc21 | 10% | -8 | 0 | -6% | -18%
O=C(Nc1ccccc1)c1ccc(NC2CCCCC2)c(S(=O)(=O)N2CCOCC2)c1 | 15µM* | -4 | 0 | 11% | 4%
CCC1=NN(C(=O)c2ccc(Cl)cc2)C(O)(c2ccc(C)cc2)C1 (stereo not drawn) | -29% | 5 | 5 | 25µM* | 18µM*
NC(=NCCCCCCN=C(N)/N=C(\N)Nc1ccc(Cl)cc1)/N=C(\N)Nc1ccc(Cl)cc1 | -10% | -1 | -1 | 16µM*! | ?
COC(=O)C/C=C\[C@@H](C)[C@@H](/C=N\O[C@@H](C)c1cc(-c2c(C)cc(C)cc2C)no1)NS(=O)(=O)c1ccc(C)cc1 | nt | nt | 0 | -8%[10 µM] | -15%[10 µM]
O=C(CS(=O)c1ccccc1[N+](=O)[O-])Oc1ccc(Br)cc1 (stereo not drawn) | -3% | 12 | 0 | -19% | 3%
Cc1cc(C)nc(/N=C(\N)Nc2cccc(OCc3ccccc3)c2)n1 | 21µM* | 3 | 0 | -21% | -37%
O=C(CSCCO)Nc1ccc([N+](=O)[O-])cc1 | 8% | 9 | 2 | 1% | 2%
CC1(CC(=O)Nc2ccccc2)NC(=S)N(c2ccccc2)N1 (stereo not drawn) | ? | 9 | 0 | 1% | 7.9µM*
Cc1ccccc1C(=O)N1CCN(c2ccc(NC(=S)NC(=O)c3cccs3)cc2)CC1 | 21µM* | -37 | -1 | 5.6µM* | 2.8µM*
Cc1ccc(NC(=S)Nc2cccc3ccccc23)cc1F | ? | 2 | -1 | 7.9µM* | 11µM*
COc1ccc(NC(=O)c2ccccc2F)cc1Cl | ? | -6 | -1 | ? | 9%
O=C1CC(N(O)C2CC(=O)N(Cc3ccccc3)C2=O)C(=O)N1Cc1ccccc1 (stereo not drawn) | -5% | 8 | -1 | ? | -17%
Cc1ccnc2c1ccc1c(C)ccnc12 | 2.3µM* | nt | nt | nt | nt
COc1cc2c(c(OC)c1OC)C(c1ccc(C)cc1)CC(=O)O2 (stereo not drawn) | ? | 42 | 1 | 7% | -17%
S=c1nc2ccccc2c2nc(-c3ccccc3Br)[nH]n12 | -7% | 12 | -12 | 2.2µM* | 0.45µM*
O=C(/C=C/c1ccc(I)cc1)c1ccc(B(O)O)cc1 | nt | nt | 0 | 1% | ?

Source: PubChem
